# Only some compounds are listed: those with a hit (about 6.6% of all), similar ones and a draw of the others.
# HT1080NT lethal: kills 2HG-producing HT-1080-NT fibrosarcoma cells | HT-1080-NT fibrosarcoma viability, CellTiter-Glo ATP luminescence, 48 h | Potency, µM (doses to about 46.1 µM), actives largely listed as cytotoxic | hit rate 1.6% among 360,000;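 note: NT is the 2HG producing partner of a matched IDH1 knockdown line; nearly all actives have a fitted effect of over 55% in size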
#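 Read-out is CellTiter-Glo luminescence after 10 minutes at room temperature, following 48 hours' compound treatment of HT-1080-NT cells (750 cells/well, RPMI, 5% FBS, 37 degrees C).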
# HepG2 tox: kills HepG2 cells in TGF-b inhibitor counter-screen | hit rate 0.76% among 410,000 | Potency, µM (titrated, usually from 46.1 µM), hits mostly cytotoxic | HepG2 CAGA-GFP viability, ATP luminescence, 18 h
#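 HepG2 CAGA-GFP cells (1000/well, DMEM with 1% FBS) received compound, then TGF-beta at 500 pg/mL final, and were incubated 18 hours at 37 degrees C. Viability was read by CellTiter-Glo luminescence. Media-only wells were set as complete cell-killing and DMSO as no toxicity.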
# HT1080 IDH1KD tx: toxicity to HT-1080 IDH1 knockdown cells (counter line); hit rate 2% among 360,000; HT-1080 IDH1 knockdown viability, ATP luminescence, 48 h; Potency, µM (series often up to 46.1 µM), hits mostly cytotoxic; AID 686971
#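 Luminescent ATP read-out (CellTiter-Glo, 10 min at room temperature) after 48 h compound exposure at 37 °C gave viability of IDH1-knockdown HT-1080 cells. Activity was normalised to DMSO and cell-free wells, then fitted as concentration-response curves.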
# TGFb SMAD3 inh: TGF-b pathway inhibition. hit rate 1.2% among 410,000. Potency, µM (series often up to 46.1 µM), most hits filed as inhibitors. HepG2 CAGA-GFP TGF-b/SMAD3 reporter, GFP fluorescence, 18 h; TGF-beta stimulated, 500 pg/mL final. AID 588855; note: nearly all actives have a fitted effect of over 65% in size
#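 Per well, imaged GFP fluorescence of HEPG2 CAGA-GFP cells gives the signal; cells get compound, then TGF-beta (500 pg/mL final), 18 h at 37 degrees C; %Activity versus -TGF-beta and +DMSO controls.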
# KB-V1 MDR tox: kills drug-selected multidrug resistant KB-V1 cells; Potency, µM (doses to about 46.1 µM), actives largely listed as cytotoxic; hit rate 3.4% among 400,000; KB-V1 MDR cells viability, CellTiter-Glo, 72 h; note: nearly all actives have a fitted effect of over 60% in size
#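 Cells of the MDR subline KB-V1 are plated, dosed with compound at multiple concentrations, and incubated 72 h at 37 degrees C; CellTiter-Glo is then added and luminescence read after 10 min.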
# KB-3-1 tox: kills parental KB-3-1 adenocarcinoma cells; KB-3-1 viability, CellTiter-Glo ATP luminescence, 72 h; Potency, µM (titrated, usually from 46.1 µM), actives largely listed as cytotoxic; hit rate 1.4% among 400,000; AID 1347075; note: nearly all actives have a fitted effect of over 60% in size
#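 Using CellTiter-Glo luminescence, growth of non-resistant KB-3-1 adenocarcinoma cells is assessed 72 h after pin-tool compound addition at 37 °C. Normalized responses across the concentration series yield fitted curves.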
# Hits are given with their value; – = inactive; ? = inconclusive; · = no result shown. Calls come from the whole dose curve; as a rule, active = well fitted curve in the direction sought with a large enough effect; inconclusive = small, poorly fitted or top-dose-only effect, or another doubt; inactive = no such curve, though single readings can be large; an effect the other way counts as inactive or inconclusive.
SMILES,HT1080NT lethal,HepG2 tox,HT1080 IDH1KD tx,TGFb SMAD3 inh,KB-V1 MDR tox,KB-3-1 tox
Cc1sc2c(c1C)c(=O)n(CCc1ccccc1)c(=O)n2Cc1ccc(C(C)(C)C)cc1,·,–,·,–,–,–
O=[N+]([O-])c1cccc(-c2nc(-c3cccs3)c(-c3cccs3)[nH]2)c1,–,–,?,–,–,–
CCc1ccccc1NC(=O)CSc1ncc2c(n1)-c1ccccc1N(Cc1ccc(C)cc1)S2(=O)=O,·,–,·,–,–,–
O=C(Cn1nc(C(F)(F)F)c2c1CCC2)Nc1ccccc1C(F)(F)F,–,–,–,–,–,–
COc1ccc(CCNC(=O)c2c[nH]n3c(=O)c(Cc4ccccc4Cl)c(C)nc23)cc1OC,·,–,·,·,·,·
Cn1c(SC(C(=O)Nc2ccc(F)cc2)c2ccccc2)nc2ccccc21 (centres undefined),–,–,?,–,?,–
O=C1C2C3C=CC(C4CC34)C2C(=O)N1/N=C/c1ccc([N+](=O)[O-])o1 (centres undefined),2.6µM,–,2.6µM,–,?,16µM
CC(=O)c1c(C)oc2c1cc(NS(=O)(=O)c1ccc(Br)cc1)c1ccccc12,·,–,·,–,?,5.2µM
COC(=O)c1c(SCC(=O)Nc2cc(F)ccc2F)[nH]c2ccc(C)cc2c1=O,·,–,·,?,–,–
O=C(NCc1cccs1)c1ccc(-c2ccc(F)c(F)c2)c2ccoc12,?,–,?,–,–,–
O=C(OCC(=O)N1CCCCC1)c1c[nH]c2ccccc12,–,–,–,?,21µM,–
Cc1ccc(CN(C(=O)COc2cccc([N+](=O)[O-])c2)c2ccccn2)cc1,·,–,·,–,?,?
COc1ccc2nc(C)cc(NCc3cccc(C(F)(F)F)c3)c2c1,23µM,22µM,16µM,?,?,–
CCS(=O)(=O)c1ncc(Cl)c(C(=O)N(Cc2ccccc2)Cc2ccco2)n1,·,5.6µM,·,?,·,·
COc1cccc(C2=CC(c3cccs3)n3nnnc3N2)c1 (centres undefined),8.2µM,–,8.2µM,–,?,5.17µM
COc1cc(C(=O)NC(CCSC)C(=O)Nc2ccc(N3CCOCC3)cc2)cc(OC)c1OC (centres undefined),–,–,–,–,–,–
Cc1nc(N2CCC(C)CC2)c2oc3ccccc3c2n1,?,–,?,–,21µM,?
CC1(C)CC(=O)C=C(c2ccc(-c3ccc4[nH]ccc4c3)cc2)C1=O,?,–,?,?,?,8.2µM
Cc1ccc(-n2[nH]c(C)c(C=Nc3ccc4[nH]c(=O)[nH]c4c3)c2=O)cc1,?,12.6µM,?,?,?,20.6µM
Cc1ccc(NC(=O)Cn2c(=O)n(CCC(=O)N3CCc4ccccc4C3)c(=O)c3ccccc32)c(C)c1,·,–,·,–,–,–
O=C1Nc2ccccc2N(C(=O)c2c(F)cccc2F)C1c1nc2ccccc2[nH]1 (centres undefined),–,·,?,·,–,–
CN(c1ccccc1)c1nc(N)c(C#N)c(CC#N)c1C#N,–,–,?,–,7.3µM,15µM
COCCNC(=O)c1cn(C)c2ccc(S(=O)(=O)N3CCCCC3)cc2c1=O,–,–,?,–,–,23.1µM
CCc1cc(/C=C/c2ccnc3ccccc23)ccc1N(C)C,·,–,·,–,?,6.5µM
Cc1cc(N2CCN(Cc3nc(-c4ccc(Cl)cc4)oc3C)CC2)cc(C)n1,20.6µM,–,20.6µM,?,?,?
O=C(Nc1cccn(Cc2c(Cl)cccc2Cl)c1=O)c1ccc(Cl)cc1Cl,?,–,?,–,16.4µM,20.6µM
CCOC(=O)N1CCN(S(=O)(=O)c2ccc3c(c2)oc(=O)n3C)CC1,–,–,–,–,23.1µM,–
CCOC(=O)c1c(C)oc2nc(C)nc(NCCCN3CCN(c4cc(C)ccc4C)CC3)c12,·,–,·,–,?,–
